Assay results from PubChem BioAssay AID1476 (National Center for Advancing Translational Sciences (NCATS), 2009).
About 4,500 (2.2%) of roughly 200,000 compounds were called active. Inconclusive results (about 12%) are left out. Calls follow the shape of the dose curve; as a rule, active = well fitted inhibition curve with a large enough effect; inconclusive = small, poorly fitted or top-dose-only effect, or effect the other way; inactive = flat fitted curve, though single readings scatter. Many of the other results were omitted from the sample, so actives are more common in it than they were.

Molecular target: Cruzipain (Trypanosoma cruzi) (UniProt P25779)
Sequence (P25779 123-467 limits assumed): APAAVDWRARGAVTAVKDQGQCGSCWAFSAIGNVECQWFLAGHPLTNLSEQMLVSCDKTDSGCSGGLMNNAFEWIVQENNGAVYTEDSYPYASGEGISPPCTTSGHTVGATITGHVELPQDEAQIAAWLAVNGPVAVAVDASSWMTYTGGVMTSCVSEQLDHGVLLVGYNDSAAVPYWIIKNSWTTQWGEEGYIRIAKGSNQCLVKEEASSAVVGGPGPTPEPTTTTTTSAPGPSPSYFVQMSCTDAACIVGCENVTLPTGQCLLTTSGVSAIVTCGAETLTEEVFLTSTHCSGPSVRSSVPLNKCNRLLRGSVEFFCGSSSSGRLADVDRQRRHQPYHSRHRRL
Experiment: qHTS Assay for Promiscuous and Specific Inhibitors of Cruzain (without detergent); also: nearly all actives have a fitted effect of over 40% in size;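 as to max response, negative = inhibition: plate controls were enzyme without inhibitor for no effect and buffer without enzyme for full effect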
Conditions: purified cruzain, Z-FR-AMC fluorescence, no detergent
Method in brief: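 Purified cruzain at 1.5 nM, pre-incubated 15 min with compound at room temperature in 100 mM sodium acetate pH 5.5, 5 mM DTT, 0.00005% Triton X-100. Reaction started with 2 uM Z-FR-AMC; AMC fluorescence increase over 60 s gives rate.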
Potency is read from the fitted curve at half-maximal effect.

SMILES | max response, negative = inhibition | Potency
CCS(=O)(=O)N1CCc2cc(C(=O)NCc3ccc(OC)cc3)ccc21 | -7.6% (inactive) | –
COC(=O)c1ccc(-c2nc3cc(NC(C)=O)ccc3o2)cc1 | 5.54% (inactive) | –
COc1ccc(C2CC(=O)n3c(nc4ccccc43)S2)cc1OC (stereo not drawn) | 0.892% (inactive) | –
COc1ccc(C2=NS(=O)(=O)N(C)C(C(=O)NC(C)c3ccccc3)=C2)cc1 (stereo not drawn) | -27.6% (inactive) | –
Cc1[nH]nc(-c2ccc(OCc3cnn(-c4ccccc4)c3)cc2O)c1Oc1ccc(Cl)cc1 | – | 10 µM (active)
CCOC(=O)C1CCCN(C(=O)c2ccc(-n3ccc4ccccc43)s2)C1 (stereo not drawn) | 13.4% (inactive) | –
O=C(CC1(O)C(=O)N(CN2CCOCC2)c2ccccc21)c1ccccc1 (stereo not drawn) | 2.42% (inactive) | –
O=C(COc1ccccc1)NCCc1nc2ccccc2[nH]1 | – | 1 µM (active)
Cc1ccc(Cl)cc1N(C)C(=O)Cn1nc(Cc2cccnc2)c2ccccc2c1=O | 14.5% (inactive) | –
O=C(O)c1ccc(Nc2nc(-c3ccccc3)c3cc(Br)ccc3n2)cc1 | 27.1% (inactive) | –
Cc1ccc(F)cc1S(=O)(=O)N1CCC(c2nc3ccccc3s2)CC1 | -6.75% (inactive) | –
CCCSc1ncc(Cl)c(C(=O)Nc2c(C(=O)Nc3ccccc3)oc3ccccc23)n1 | -6.15% (inactive) | –
CCN(Cc1ccccc1)S(=O)(=O)c1ccc2c(c1)CCCN2C(C)=O | 12.3% (inactive) | –
Cc1nnc(SCC(=O)N/N=C/c2cn(-c3ccccc3)nc2-c2ccc(F)cc2)n1-c1ccccc1 | -3.1% (inactive) | –
CC(C)CNS(=O)(=O)c1ccc(OCC(=O)Nc2ccc3c(c2)OCO3)c(Cl)c1 | -2.91% (inactive) | –
COc1cccc(NC(=O)N2CCN(C(=O)c3nsc4ccccc34)CC2)c1 | 16.2% (inactive) | –
Cc1ccc(-n2c(SCC(=O)c3ccccc3)nc3c([nH]c4ccccc43)c2=O)cc1 | -13.1% (inactive) | –
O=c1cc(CN2CCN(S(=O)(=O)/C=C/c3ccccc3)CC2)c2ccc(O)cc2o1 | -11.9% (inactive) | –
COc1ccccc1-c1cc(C(F)(F)F)nc(S(=O)(=O)CCCC(=O)Nc2cc(C)ccc2O)n1 | -0.825% (inactive) | –
CCc1ccccc1NC(=O)CSc1nnc(-c2ccccc2)c(-c2ccccc2)n1 | -0.884% (inactive) | –
CCCc1cc(=O)n2[nH]c(NCc3ccc(CC)cc3)nc2n1 | -8.1% (inactive) | –
COc1ccc(CCNC(=O)CCc2c(C)nc3c(c(C)nn3-c3ccc(C)c(C)c3)c2C)c(OC)c1OC | 0.259% (inactive) | –

SMILES | max response, negative = inhibition | Potency
COC(=O)c1cn(-c2ccccc2)nc1-c1cccnc1 | 10.9% (inactive) | –
CCc1ccc(Oc2coc3cc(OC(=O)c4cc5ccccc5oc4=O)ccc3c2=O)cc1 | – | 3.98 µM (active)
Cc1ccc(NC(=O)CSc2nc3c([nH]c4ccccc43)c(=O)n2-c2ccccc2)cc1Cl | 2.09% (inactive) | –
CC1Cc2ccccc2N1C(=O)c1cc2sccc2n1Cc1ccccc1 (stereo not drawn) | – | 25.1 µM (active)
CC(C)=C(NC(=O)c1ccco1)C(=O)NCCc1nc2ccccc2[nH]1 | -27.9% (inactive) | –
CC(C)OC(=O)c1c(NC(=O)c2ccco2)sc2c1CCCC2 | -12.4% (inactive) | –
CCC(CC)c1nn2cc(-c3ccccc3)nc2s1 | -2.39% (inactive) | –
Cc1ccc(C)c(N2CCN(S(=O)(=O)c3ccc4c(c3)C(C(C)C)C(=O)N4)CC2)c1 (stereo not drawn) | -9.68% (inactive) | –
CC(C)C12CN3CC(C(C)C)(CN(C1)C3c1ccc(OCc3ccccc3)cc1)C2=O (stereo not drawn) | 10.1% (inactive) | –
CCOC(=O)c1cn(CC(=O)Nc2ccc(C(C)C)cc2)nn1 | 3.14% (inactive) | –
CCc1cccc(C)c1NS(=O)(=O)c1c(C)nc2sccn2c1=O | 1.11% (inactive) | –
O=C(CSc1nc2ccccc2o1)N1CCN(c2ccc(Cl)cc2)CC1 | – | 10 µM (active)
CC(=O)c1c(C)[nH]c(C(=O)OCC(=O)Nc2sc3c(c2C#N)CCCC3)c1C | 11.6% (inactive) | –
C=CCNC(=S)N/N=C/c1ccc(OCc2ccccc2)cc1 | -2.25% (inactive) | –
COC(=O)c1c(-c2cccs2)csc1NC(=O)CSc1ncnc2sc(C)c(C)c12 | – | 6.31 µM (active)
COc1ccc(CNC(=O)c2ccc3c(c2)nc2n3CCOC2)c(OC)c1 | -7.25% (inactive) | –
Cc1ccccc1OCc1nnc(SCC(=O)N2c3ccccc3Sc3ccc(Cl)cc32)o1 | – | 12.6 µM (active)
NS(=O)(=O)c1ccc(N=Cc2ccc(Br)s2)cc1 | -5.17% (inactive) | –
O=C(Nc1ccccc1)c1ccc2c(c1)OCO2 | 1.37% (inactive) | –
O=c1cc2nc(-c3ccccc3)nc(SCCOc3ccc(Cl)cc3)n2[nH]1 | 8.61% (inactive) | –
COc1ccc(S(=O)(=O)c2c(Nc3ccc(C)cc3)sc(C(=O)c3ccc(C)cc3)c2N)cc1 | – | 5.01 µM (active)
COc1ccc(-c2nc(C)c(CCNC(=O)c3ccc(C(F)(F)F)cc3)s2)cc1OC | 17.5% (inactive) | –

SMILES | max response, negative = inhibition | Potency
Cc1nn(-c2ccc(N3CCCCC3)nn2)c(C)c1CCC(=O)NCc1ccccc1F | -5.41% (inactive) | –
O=C(CSc1nc2ccccc2[nH]1)c1cccs1 | -7.22% (inactive) | –
C=CCCC(=O)Nc1nc(C)c(-c2csc(Nc3ccc(Cl)cc3)n2)s1 | – | 12.6 µM (active)
COc1cc(OC)c(NC(=O)c2c3c(nn2C)-c2ccccc2SC3)cc1Cl | -6.8% (inactive) | –
Cc1sc(NC(=S)NC(=O)c2cccs2)nc1-c1ccc(CC(C)C)cc1 | – | 10 µM (active)
CCC(C)Nc1oc(-c2ccc(COc3ccc(Cl)cc3)o2)nc1C#N (stereo not drawn) | 2.48% (inactive) | –
CNC(=S)NNC(=O)c1sccc1OCc1ccccc1 | -0.842% (inactive) | –
N#Cc1c(NC(=O)CSc2nc3ccccc3c(=O)n2Cc2ccco2)sc2c1CCCC2 | – | 10 µM (active)
COc1ccc(CCNC(=O)CCCn2c(=O)c3ccccc3n(Cc3ccc(F)cc3Cl)c2=O)cc1OC | 13.2% (inactive) | –
COc1cc2nc(SCc3ccc(F)cc3)n3nc(CCn4c(C)nc5ccccc54)nc3c2cc1OC | -7.57% (inactive) | –
OCCNc1nc2ccccc2[nH]1 | -0.339% (inactive) | –
CCOC(=O)c1ccccc1NC(=O)CCc1c(C)nc2c(c1C)c(=O)n(C)c(=O)n2C | -1.55% (inactive) | –
CCOC(=O)c1cc2sccc2n1Cc1ccc(C#N)cc1 | -11.1% (inactive) | –
CCOC(=O)C1CCN(c2nc3c(S(=O)(=O)c4ccc(CC)cc4)nnn3c3ccc(Cl)cc23)CC1 | -25.4% (inactive) | –
COc1ccc(-c2c3c(=O)n(C)c(=O)n(C)c3cn2NC(C)=O)cc1 | -4.34% (inactive) | –
O=C(CN1CCSc2ccccc21)N1CCN(c2ccccc2)CC1 | -4.92% (inactive) | –
COc1ccc(CCNC(=O)CCCn2c(=O)c3ccccc3n(Cc3ccc(C)cc3)c2=O)cc1OC | -4.62% (inactive) | –
CCOC(=O)c1ccc(COC(=O)c2cc(=O)[nH]c3ccccc23)o1 | -5.71% (inactive) | –
COc1cccc(NC(=O)c2csnn2)c1 | -5.7% (inactive) | –
FC(F)(F)c1cc(-c2cccs2)nc(NCc2ccco2)n1 | -1.04% (inactive) | –
CC(=O)c1ccc(NS(=O)(=O)c2ccc(-c3cc(C)no3)s2)cc1 | -22.1% (inactive) | –
COC(=O)c1cc(NC(=O)c2sc3ccccc3c2Cl)cc(C(=O)OC)c1 | -7.2% (inactive) | –

SMILES | max response, negative = inhibition | Potency
CCOC(=O)CSc1nnc(NC(=O)c2cccc(S(=O)(=O)N3CCCCC3)c2)s1 | – | 20 µM (active)
COc1ccc(NC(=O)Cn2c(=O)n(Cc3ccc(C(=O)NCc4ccccc4Cl)cc3)c(=O)c3ccccc32)cc1 | – | 10 µM (active)
COC(=O)c1sccc1NC(=O)COc1ccc(Cl)cc1 | -7.31% (inactive) | –
CCc1cc(C(N)=O)c(NC(=O)c2ccc(OC)cc2)s1 | -3.04% (inactive) | –
COc1cccc(Cn2c(SCc3ccc(C(=O)N4CCC(C)CC4)cc3)nc3ccncc32)c1 | 6.55% (inactive) | –
CNc1nc(SC)nc(N(C#N)CC(=O)OC)n1 | – | 25.1 µM (active)
CCc1ccc(S(=O)(=O)n2ccnc2)cc1 | 3.23% (inactive) | –
Cc1ccc(CNC(=O)c2c(O)nc3c(C)cccn3c2=O)cc1 | -9.77% (inactive) | –
CCCCn1c(=N)c(S(=O)(=O)c2ccccc2)cc2c(=O)n3cccc(C)c3nc21 | 14.5% (inactive) | –
Cc1ccc(C)c(S(=O)(=O)c2nnn3c2nc(N2CCOCC2)c2sccc23)c1 | 0.86% (inactive) | –
CCOC(=O)c1oc2ccc(S(=O)(=O)n3nc(-c4ccccc4OC)cc3N)cc2c1C | -16.2% (inactive) | –
C/C(=C\c1ccco1)C1Nc2cccc3cccc(c23)N1 | – | 3.16 µM (active)
O=C(Cn1ncc2c3ccccc3n(Cc3ccccc3)c2c1=O)NC1CCCCCC1 | 10.4% (inactive) | –
COc1ccc2[nH]c(C)c(CCN(Cc3cccs3)C(=S)Nc3ccccc3OC)c2c1 | – | 15.8 µM (active)
C=C(C)COc1ccc(-c2n[nH]c(C)c2-c2ccccc2)c(O)c1 | -10.5% (inactive) | –
CC1(c2cccc([N+](=O)[O-])c2)CC(C)(C)N(C(=O)c2ccccc2)c2ccccc21 (stereo not drawn) | -29.1% (inactive) | –
S=c1nccc(-c2cc(Cl)sc2Cl)[nH]1 | – | 12.6 µM (active)
Cc1nc2nc(SCC(=O)NCc3ccco3)nn2c(C)c1Cc1ccccc1 | -3.94% (inactive) | –
Cc1ccc(C(=O)c2c(NC(=O)c3ccccc3)sc(C)c2C)cc1 | -26.9% (inactive) | –
O=C(Cn1c(=O)n(Cc2ccccc2)c(=O)c2sc3ccccc3c21)Nc1ccccc1F | 9.77% (inactive) | –
Cc1ccc(-c2nnc(Nc3ccc(OCC(N)=O)cc3)c3ccccc23)cc1S(=O)(=O)NCC1CCCO1 (stereo not drawn) | 7.01% (inactive) | –
Cc1cccc(C(=O)OCC(=O)Nc2sc3c(c2C#N)CCC3)c1 | – | 25.1 µM (active)
